Assay results as given in PubChem BioAssay.

Biological target: Homeobox protein Hox-A13 (Mus musculus) (UniProt Q62424)
Assay: inhibitors of HoxA13-DNA binding, primary screen, biochemical, fluorescence polarization, labeled oligonucleotide (AID 1185)
Conditions: 15 min, higher = more signal, called active from +8 up or from −8 down

Chain of Homeobox protein Hox-A13 (Mus musculus) (Q62424 whole entry, looked up): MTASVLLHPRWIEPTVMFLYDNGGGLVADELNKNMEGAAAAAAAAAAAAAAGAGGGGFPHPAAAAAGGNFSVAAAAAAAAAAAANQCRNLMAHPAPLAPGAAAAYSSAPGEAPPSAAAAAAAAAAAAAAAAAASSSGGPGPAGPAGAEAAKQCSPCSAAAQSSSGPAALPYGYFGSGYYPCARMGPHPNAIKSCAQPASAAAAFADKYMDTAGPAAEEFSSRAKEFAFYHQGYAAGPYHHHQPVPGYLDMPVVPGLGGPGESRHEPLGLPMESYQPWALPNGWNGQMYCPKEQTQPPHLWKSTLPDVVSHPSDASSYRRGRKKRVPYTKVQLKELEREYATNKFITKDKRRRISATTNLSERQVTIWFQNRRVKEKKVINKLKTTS

z-score, inactive:
CCC=CCCC(OC(=O)c1ccc(Br)cc1)C1=CCCCC1=O (stereo unspecified) -3.22, COc1ccc(O[C@H]2C=C[C@@H](c3ccccc3)O[C@@H]2CON=C2[C@H]3CCn4c(=O)n(-c5ccccc5)c(=O)n4[C@H]3[C@H](O)[C@@H]3O[C@H]23)cc1 -4.59, CC(C)CON=C1[C@H]2CCn3c(=O)n(Cc4cc5c(cc4Cl)OCO5)c(=O)n3[C@H]2[C@H](O)[C@@H]2O[C@H]12 1.8, CCOC(=O)NN=C1C[C@@H](O)[C@@H](O)[C@@H]2[C@@H]3C(=O)N([C@@H](C)c4ccccc4)C(=O)[C@@H]3CC[C@H]12 -1.52, O=C1C[C@@H](O)[C@@H](O)[C@@H]2[C@@H]3C(=O)N(C[C@@H]4CCCO4)C(=O)[C@@H]3CC[C@H]12 0.195, CO[C@H]1COC(=O)[C@@H]2CCCN2C(=O)CC=C[C@@H](C)[C@H](OC)COC(=O)[C@@H](OCc2ccccc2)C=C[C@@H]1C -1.53, CC(CCN1CCCc2nc(C)c(C)cc21)=NOC(C)CN1CCCCc2nc(C)c(C)cc21 (stereo unspecified) -6.78, C[C@@H]1CC[C@H]2C(=O)O[C@@H](Cc3ccccc3)CN2[C@H]1c1ccc(Br)cc1 -1.7, COC(=O)[C@H]1O[C@@H](c2c(OC)c(OC)c(C)c(OC)c2OC)[C@H](C)[C@@H](O)[C@H]1C 0.6, CC(C)(C)N1C(=O)[C@H]2[C@H]3[C@H](O)C=CC(=O)[C@@H]3CC[C@H]2C1=O 0.14, COC(=O)CC=C[C@H](C)[C@@H](OCc1cccc(Br)c1)[C@@H](C)[C@H](OC)C1CCCCC1 0.0373, O=C1C[C@@H](O)[C@@H](O)[C@@H]2[C@@H]3C(=O)N(C[C@@H]4CCCO4)C(=O)[C@@H]3CC[C@@H]12 0.368, O=C1C[C@@H](O)[C@@H](O)[C@@H]2[C@@H]3C(=O)N(Cc4ccccc4)C(=O)[C@@H]3CC[C@@H]12 -0.967, CC(=O)OC[C@H]1OC(ON=CC[C@@H]2C=C[C@H](OC(C)=O)[C@@H](COC(C)=O)O2)[C@H](OC(C)=O)[C@@H](OC(C)=O)[C@@H]1OC(C)=O (stereo partly specified) -2.22, COc1ccc(O[C@H]2C=C[C@@H](c3ccccc3)O[C@@H]2CON=C(C)CCN2CCc3nc(-c4ccccc4)c(-c4ccccc4)cc3C2)cc1 -1.81, O=C(C=Cc1ccc2c(c1)OCO2)c1ccc(F)cc1 0.526, CCN1C(=O)[C@H]2[C@H]3[C@H](O)[C@H](O)CC(=NO[C@@H](C)c4cn([C@H](CO)Cc5ccccc5)nn4)[C@@H]3CC[C@H]2C1=O -2.02, C[C@H]1COC(=O)[C@@H]2CCCN2C(=O)[C@@H](C)COC(=O)[C@H](Cc2ccccc2)NC1=O 0.163, CO[C@@H]1COC(=O)CC=C[C@H](C)[C@H](OC)COC(=O)[C@H](C)NC(=O)CC=C[C@H]1C 0.189, CC(C)C[C@H](NC(=O)CCC1CC(OC(=O)NCc2cccc3ccccc23)CC2(CCCC(COC(=O)NCc3ccccc3)O2)O1)C(=O)NCC(c1ccccc1)c1ccccc1 (stereo partly specified) -6.28, Cc1ccc(S(=O)(=O)N[C@@H]2COC(=O)[C@@H](C)COC(=O)CC=C[C@H]2C)cc1 -0.0483, CO[C@@H]1COC(=O)[C@@H]2CCCN2C(=O)[C@@H](C)COC(=O)CC=C[C@H]1C -0.236, CCOC(=O)[C@H](Cc1ccccc1)NC(=O)CCC1CC(OC(=O)NCCc2ccc(F)cc2)CC2(CCCC(COC(=O)NCc3ccccc3)O2)O1 (stereo partly specified) -2.25, CC(C)=CCCC(C)=CCON=C1C[C@@H](O)[C@@H](O)[C@@H]2[C@@H]3C(=O)N(c4cccc(Oc5ccccc5)c4)C(=O)[C@@H]3CC[C@@H]12 -3.76, CCOC(=O)[C@H](CC(C)C)NC(=O)CCC1CC(OC(=O)NCCc2ccc(F)cc2)CC2(CCCC(COC(=O)NCCc3ccccc3OC)O2)O1 (stereo partly specified) -2.36, CC(C)CON=C1C[C@@H](O)[C@@H](O)[C@@H]2[C@@H]3C(=O)N(C4CCCCC4)C(=O)[C@@H]3CC[C@@H]12 -4.41, CCc1cc2c(nc1CC)CCN(CCC(C)=NO[C@H](C)c1cn([C@H](CO)Cc3ccccc3)nn1)C2 -5.78, CC(C)(C)N1C(=O)[C@H]2[C@H]3[C@H](O)[C@H](O)CC(=O)[C@H]3CC[C@H]2C1=O 0.117, COC(=O)CC=C[C@@H](C)[C@@H](C=NO[C@@H]1O[C@H](COC(C)=O)[C@@H](OC(C)=O)[C@H](OC(C)=O)[C@H]1OC(C)=O)NS(=O)(=O)c1ccc(C)cc1 -5.17, C[C@@H](c1ccccc1)N1C(=O)[C@H]2[C@H]3[C@H](O)[C@H](O)CC(=O)[C@H]3CC[C@H]2C1=O 0.0632, CC(=O)O[C@H]1C2=CO[C@H](C)[C@H]3[C@H]4C5=C([C@H](O)[C@H]6O[C@H]6C5=O)[C@H](OC4C)[C@@]23C(=O)[C@@H]2O[C@@H]21 (stereo partly specified) -1.02, O=C(NN=C1C[C@@H](O)[C@@H](O)[C@@H]2[C@@H]3C(=O)N(C[C@@H]4CCCO4)C(=O)[C@@H]3CC[C@@H]12)OCc1ccccc1 0.756, C=COC[C@@H]1CN2[C@@H](CC[C@@H](C)[C@@H]2c2ccc(Br)cc2)C(=O)O1 -2.54, CC(C)CON=C1C[C@@H](O)[C@@H](O)[C@@H]2[C@@H]3C(=O)N(C[C@@H]4CCCO4)C(=O)[C@@H]3CC[C@@H]12 -0.771, CC(C)(C)N1C(=O)[C@H]2[C@H]3[C@H](O)[C@H](O)CC(=NOCc4ccccc4)[C@H]3CC[C@H]2C1=O -4.16, CCOC(=O)CCN1C(=O)[C@H]2[C@H]3[C@H](O)[C@H](O)CC(=NOCc4ccccc4)[C@H]3CC[C@H]2C1=O 0.313
